The list is not random: actives were taken first. Their share in the collection is about 1.6%.
dFosB act-1 = activators of delta FosB homodimer, primary screen, biochemical, fluorescence polarization, TAMRA-CDK5 oligo, single point | purified delta FosB; percent of positive-control signal above neutral wells | AID 493131, 2011 | Protein FosB (Mus musculus), P13346 | 0.99% of 340,000 active | activation, % at 25 µM;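 active = mean activation above about 17%, with every replicate also reaching it, limit read from the data, passing the limit was not always enough; inconclusive = only one of the two conditions met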
A1 inh = caspase 3/7 activation in MEF A1-2A-BIM cells, primary screen, A1 inhibitor project, cell-based, luminescence, HTS. caspase activation, % (test concentration not listed). Caspase-Glo 3/7 luminescence, 3 h; percent of clofoctol response, vehicle zero. 0.066% of 330,000 active;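 active = over half of replicate activation scores above 10%, or exactly half above 10 with the replicate mean above 10; inconclusive = replicate mean below 10 yet half the replicates above 10; inactive = over half of replicates below 10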
Dyrk1A ADPGlo = rat Dyrk1A kinase inhibitors, primary screen, biochemical, single point, plate reader | Dual specificity tyrosine-phosphorylation-regulated kinase 1A (Rattus norvegicus), Q63470 | ADP-Glo luminescence, NFATc1 peptide | inhibition, % at 12.5 µM | 0.43% of 310,000 active | AID 504441, 2011; in the data active = inhibition above about 50%
Beta2AR agonist = beta2AR agonists driving receptor internalization, primary screen, cell-based, FAP fluorogen, flow cytometry; Beta-2 adrenergic receptor (Homo sapiens), P07550; Am2.2-beta2AR cells; response, % (no concentration beside the values); 0.43% of 340,000 active; AID 504454, 2011;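 active = response above a set limit, near 3 SD of response in nonfluorescent compounds, cut at about 42% in these data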
Target sequence (P07550 whole entry, looked up): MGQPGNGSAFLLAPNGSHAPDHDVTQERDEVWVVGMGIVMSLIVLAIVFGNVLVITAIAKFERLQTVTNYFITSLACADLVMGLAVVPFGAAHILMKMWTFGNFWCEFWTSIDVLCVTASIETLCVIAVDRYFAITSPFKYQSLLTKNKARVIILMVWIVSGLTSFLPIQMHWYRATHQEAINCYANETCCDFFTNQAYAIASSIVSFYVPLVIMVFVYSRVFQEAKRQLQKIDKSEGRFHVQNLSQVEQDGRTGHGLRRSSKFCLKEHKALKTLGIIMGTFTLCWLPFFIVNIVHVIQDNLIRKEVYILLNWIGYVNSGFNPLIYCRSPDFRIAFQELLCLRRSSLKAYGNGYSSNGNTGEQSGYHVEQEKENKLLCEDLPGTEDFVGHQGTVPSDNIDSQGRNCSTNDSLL
dFosB act-2 = activators of mouse delta FosB DNA binding, confirmation, biochemical, fluorescence polarization, TAMRA-CDK5 oligo, cherry-picked samples. shares compounds with dFosB act-1. purified delta FosB; normalised: neutral wells 0, positive control 100. activation, % at 24.9 µM. 2,400 tested, under 10 active. AID 588690, 2011;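 active = highest replicate activation at or above 34% and every replicate reaching that threshold; inconclusive = meets only one of the two criteria; inactive = meets neither criterion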;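 note: higher polarization means more probe DNA bound by delta FosB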
Of the large screens only hits and unclear results are named; the others gave an inactive call (follow-up assays come after a bar, where shown).

Cc1ccc(-c2noc(COC(=O)c3ccco3)n2)cc1	none
Cc1nc2cc3ccccc3cc2n1C	none
O=C(Nc1ccc(-c2nc3ccccc3[nH]2)cc1)c1c(F)c(F)c(F)c(F)c1F	dFosB act-1 29 | dFosB act-2 inactive
CCCc1nc2oc3c(NCC4CCCO4)ncnc3c2c2c1COC(C)(C)C2 (stereo not drawn)	none
COc1ccc(NC(=O)c2oc3ccccc3c2NC(=O)c2ccco2)cc1	dFosB act-1 21 | dFosB act-2 inactive
O=C(CSc1nnc(-c2ccc(Br)cc2)o1)Nc1cccc2ccccc12	dFosB act-1 30 | dFosB act-2 inactive
CC1CC2(CCCC2)N(C(=O)c2ccccc2)Cc2ccccc21 (stereo not drawn)	none
Cn1c(N)c(C(=O)COC(=O)/C=C/c2ccc(S(=O)(=O)N3CCOCC3)cc2)c(=O)n(C)c1=O	none
COc1ccc(-c2nnc(SCC(=O)Nc3cccc(Cl)c3)o2)cc1	dFosB act-1 38 | dFosB act-2 inactive
O=Cc1c(N2CCC3(CC2)OCCO3)nc2ccccn2c1=O	none
COc1ccc(N(C(=O)CNC(=O)c2cccs2)C(C(=O)NCC2CCCO2)c2ccccc2)c(OC)c1 (stereo not drawn)	none
O=C(NNC(=O)c1ccc(NC(=O)c2ccccc2)cc1)Nc1ccccc1	dFosB act-1 25 | dFosB act-2 inactive
Cc1ccc(C)c(NC(=O)CSc2nnc(-c3n[nH]c4ccccc34)o2)c1	dFosB act-1 34 | dFosB act-2 inactive
Cc1ccc(NCC2(N=Cc3ccccc3)OC(CO)C(O)C2O)cc1 (stereo not drawn)	none (no result: A1 inh)
O=C(N=c1ccn(-c2nc3ccccc3nc2NS(=O)(=O)c2ccc(Cl)cc2)cc1)c1cccs1	dFosB act-1 31 | dFosB act-2 inactive
O=C(COC(=O)C1=Cc2ccccc2OC1)NCc1ccc(F)cc1	none (no result: A1 inh)
COc1cccc(C(=O)Nc2ccc3c(c2)C(=O)NC3=O)c1	dFosB act-1 23 | dFosB act-2 inactive
COC(=O)C1=C(COc2ccccc2)NC(=O)NC1c1ccc(Br)cc1 (stereo not drawn)	dFosB act-1 35 | dFosB act-2 inactive
COc1ccc(F)cc1S(=O)(=O)NCCCn1ccnc1	none
O=C(c1ccco1)N1CCN(Cc2nnnn2CC2CCCO2)CC1 (stereo not drawn)	none
CC(=O)Nc1ccc(NC(=O)CSc2ncc(C(=O)Nc3ccc(Cl)cc3)c(=O)n2C)cc1	none
COc1ccc(/C=N/Nc2nc(Nc3ccccc3)nc(N3CCCC3)n2)cc1[N+](=O)[O-]	dFosB act-1 62 | dFosB act-2 inconclusive
CN(C)c1ccc(CCc2ccc(N)cc2)cc1	none
CCn1c(CCCOc2ccc(Cl)cc2Cl)n[nH]c1=S	none
CCOC(=O)C1=C(C)N(c2ccc(C)cc2)C(=O)/C1=C\c1cccs1	none
COc1ccc2nc(C)cc(SCC(=O)Nc3c(C)cccc3C)c2c1	dFosB act-1 73 | dFosB act-2 inactive
O=C(NNC(=O)c1ccc(NC(=O)c2ccccc2)cc1)c1ccc(F)cc1	dFosB act-1 39 | dFosB act-2 inactive
CCN(CC)S(=O)(=O)c1ccc(-c2nnc(SCC(=O)Nc3ccc(OC)cc3)o2)cc1	dFosB act-1 107, A1 inh inconclusive | dFosB act-2 inactive
O=C(CNC(=O)c1ccc(Br)o1)Nc1cccc(-c2cnc3ccccc3n2)c1	dFosB act-1 19 | dFosB act-2 inactive
COc1ccc(C(=O)Nc2ccc3c(c2)C(=O)NC3=O)cc1	dFosB act-1 49 | dFosB act-2 inactive
CC(=O)Nc1ccc(C(=O)Nc2cccc(-c3cnc4ccccc4n3)c2)cc1	dFosB act-1 24 (no result: A1 inh) | dFosB act-2 inactive
CCN(CC)c1ccc(C=C2SC(=S)NC2=O)cc1	none (no result: A1 inh, Dyrk1A ADPGlo)
O=C(COC(=O)c1cc(S(=O)(=O)Nc2ccccc2Cl)ccc1O)Nc1nc2ccccc2s1	dFosB act-1 32 (no result: A1 inh, Dyrk1A ADPGlo) | dFosB act-2 inactive
Oc1ccc2ccccc2c1N=Nc1ccccc1F	none
COc1ccc(NC(=O)Cc2ccccc2)cn1	none
Cc1ccc(NCC(=O)Nc2ccc(Br)cc2)cc1C	none
COc1ccc([N+](=O)[O-])cc1Nc1ncnc2ccccc12	dFosB act-1 38 | dFosB act-2 inactive
COc1ccc(C(=O)NC(=S)Nc2ccc(NC(=O)c3ccco3)cc2)cc1[N+](=O)[O-]	dFosB act-1 29 | dFosB act-2 inactive
CCC(=O)Nc1ccc(C(=O)CSc2nnc(-c3ccc(NS(=O)(=O)CC)cc3)o2)cc1OC	dFosB act-1 20 | dFosB act-2 inactive
O=C(COc1ncnc2ccccc12)Nc1cc([N+](=O)[O-])ccc1Cl	dFosB act-1 21 | dFosB act-2 inactive
O=C(Nc1ccc(-c2nc3ccccc3[nH]2)cc1)c1ccc2c(c1)OCO2	dFosB act-1 58 | dFosB act-2 inactive
Cn1nc(-c2ccccc2)c2cc(C(=O)O)sc21	none
O=[N+]([O-])c1ccc(/C=N/Nc2nc(NCc3ccccc3)nc(N3CCOCC3)n2)cc1	dFosB act-1 27 | dFosB act-2 inactive
COc1cc(OC)cc(-c2c(C#Cc3ccsc3)c3cc(-c4ccc5cc[nH]c5c4)ccc3n2C)c1	none
O=C(COc1ccc(Cl)cc1)Nc1ccc(NC(=O)c2ccco2)cc1	dFosB act-1 25 | dFosB act-2 inactive
O=C(Nc1ccc2nc3ccccc3nc2c1)c1ccc(Br)cc1	dFosB act-1 32 | dFosB act-2 inactive
CC1CCc2nc(NC(=O)CN3CCN(c4ccccc4)CC3)sc2C1 (stereo not drawn)	none
COc1cc(/C=N/Nc2nc(Nc3ccccc3)nc(N3CCOCC3)n2)ccc1OC(=O)c1ccco1	dFosB act-1 54 | dFosB act-2 inactive
Cc1ccc2nc(-c3ccc(NC(=O)CSc4ccccc4)cc3)[nH]c2c1	dFosB act-1 25 | dFosB act-2 inactive
CCOc1ccc(S(=O)(=O)Nc2nc3ccccc3nc2-n2ccc(=NC(=O)c3cccs3)cc2)cc1	dFosB act-1 40 | dFosB act-2 inactive
Cc1nn(CC(=O)NCCN2CCCCC2C)c(=O)c2cc(-c3ccccc3)nn12 (stereo not drawn)	none
CC(C)(C)c1cnnn1-c1ccc(C=O)cc1	none
CNc1nc(N/N=C/c2cc3c(cc2[N+](=O)[O-])OCO3)nc(Nc2ccccc2)n1	dFosB act-1 55 | dFosB act-2 inactive
Cc1cc(C)n2nc(-c3ccco3)nc2n1	none (no result: Dyrk1A ADPGlo)
Cc1cccc(N2CC(C)Cn3c2nc2c3c(=O)[nH]c(=O)n2C)c1 (stereo not drawn)	none
CC(=O)c1ccc(NC(=O)c2ccc(NC(=O)c3ccco3)cc2)cc1	dFosB act-1 93 | dFosB act-2 inactive
CC(=O)c1ccc(C(=O)Nc2ccc3c(c2)C(=O)NC3=O)cc1	dFosB act-1 32 | dFosB act-2 inactive

Source: PubChem BioAssay
